USP7 block – blocks human USP7 ubiquitin-rhodamine cleavage; Q93009; purified USP7, Ub-rhodamine cleavage fluorescence; inhibition, % at 20 µM; 47,000 tested, 0.3% active; AID 1645854
UCHL1 inh – human UCHL1 deubiquitinase inhibition; P09936; purified UCHL1, Ub-rhodamine cleavage fluorescence; AID 1645859; inhibition, % at 20 µM; 47,000 tested, 0.2% active
USP8 inh – blocks human USP8 ubiquitin-rhodamine cleavage; AID 1645853; inhibition, % at 20 µM; 47,000 tested, 4.2% active; purified USP8, Ub-rhodamine cleavage fluorescence, 30 min; P40818
USP10 inh – inhibitors of human USP10 deubiquitinase | 47,000 tested, 1.1% active | Q14694 | purified USP10, Ub-rhodamine fluorescence, 60 min | inhibition, % at 20 µM
USP30 block – blocks human USP30 ubiquitin-rhodamine cleavage; Q70CQ3; purified USP30, Ub-rhodamine cleavage fluorescence; inhibition, % at 25 µM; 47,000 tested, 5.3% active
USP17 inh – blocks human USP17 ubiquitin-rhodamine cleavage. A8MUK1. purified USP17, Ub-rhodamine cleavage fluorescence, 3 h. inhibition, % at 50 µM. 47,000 tested, 6.5% active
Active calls of the source: *. This is a sample that favours compounds with a hit; in the whole collection about 12% have one here. No stated cut-off is given here; in the data, active means inhibition above about 30%; inactive means the rest.

For Cc1ccccc1Cn1c(=O)n(Cc2ccc(C(=O)NC3CCN(Cc4ccccc4)CC3)cc2)c(=O)c2ccccc21 the results were USP7 block 3, UCHL1 inh 3, USP8 inh 20, USP10 inh -2, USP30 block 29 and USP17 inh 17.
For Cn1c(SCc2c(F)cccc2Cl)nnc1-c1ccc2c(c1)OCCCO2 the results were USP7 block -1, UCHL1 inh 1, USP8 inh 4, USP10 inh 0, USP30 block 33* and USP17 inh 7.
`Cc1cccc(C(=O)N2CCc3cc(-c4nc(NC(=O)C5(c6ccc(Cl)cc6)CCC5)sc4C)ccc32)c1` gave USP7 block 15, UCHL1 inh -1, USP8 inh 33*, USP10 inh 21, USP30 block -79 and USP17 inh 26.
For CCCc1noc(-c2ccnc(-n3cnc(C(=O)N4CCCC4)c3)c2)n1 the results were USP7 block 1, UCHL1 inh 3, USP8 inh 9, USP10 inh 0, USP30 block 11 and USP17 inh 10.
`CCOc1ccc2nc(NC(=O)C3(c4cccc(F)c4)CCCC3)sc2c1` gave USP7 block 2, UCHL1 inh -1, USP8 inh -14, USP10 inh -1, USP30 block -31 and USP17 inh -10.
O=c1[nH]c(=O)c2c(-c3cccc4ccccc34)ccnc2[nH]1 was read as USP7 block -6, UCHL1 inh -4, USP8 inh -17, USP10 inh -1, USP30 block 1 and USP17 inh 4.
For Cc1ccc(CNC(=O)C2CCCN(C(=O)c3cc(-c4ccccn4)n[nH]3)C2)cc1 (centres undefined) the results were USP7 block -2, UCHL1 inh -2, USP8 inh -104, USP10 inh 0, USP30 block 19 and USP17 inh -22.
Screening CC1=C(C(=O)NCc2ccccc2)C(c2ccc(C)cc2)n2ncnc2N1 (centres undefined) returned USP7 block 6, UCHL1 inh 2, USP8 inh 4, USP10 inh 2, USP30 block 34* and USP17 inh 11.
For CCOc1ccc(C(=O)N2CCC(c3nn(C)c4nccnc34)CC2)cc1 the results were USP7 block 0, UCHL1 inh -3, USP8 inh -80, USP10 inh 0, USP30 block 0 and USP17 inh -9.
For Cc1ccc2[nH]c(=O)c(CN(Cc3ccco3)S(=O)(=O)c3ccccc3)cc2c1 the results were USP7 block 1, UCHL1 inh -4, USP8 inh -18, USP10 inh -6 and USP30 block -91.
For O=C(Cn1cc(-c2nnco2)c2ccccc21)NC1CCCCCC1 the results were USP7 block -1, UCHL1 inh -2, USP8 inh 0, USP10 inh 2, USP30 block -9 and USP17 inh 38*.
Screening COc1ccc2c(c1)nc(CN1CCCC1)n2C returned USP7 block 3, UCHL1 inh 1, USP8 inh 0, USP10 inh 0, USP30 block -20 and USP17 inh 1.
O=C(CCC1CCCCC1)Nc1ccccc1C(=O)N1CCOCC1 was read as USP7 block 11, UCHL1 inh 2, USP8 inh 80*, USP10 inh 27, USP30 block 40* and USP17 inh 70*.
`CN1c2ccccc2C(=O)NC12CCN(C(=O)Nc1ccc(F)cc1)CC2` gave USP7 block -3, UCHL1 inh -1, USP8 inh 15, USP10 inh 3, USP30 block 16 and USP17 inh 2.
For NC(=O)C1CCN(C(=O)CN(Cc2ccc(F)cc2)S(=O)(=O)c2ccccc2)CC1 the results were USP7 block -1, UCHL1 inh 0, USP8 inh -9, USP10 inh -1, USP30 block 6 and USP17 inh -5.
`O=C(c1ccccc1)C1CCN(S(=O)(=O)c2ccc(Cl)cc2)CC1` gave USP7 block -7, UCHL1 inh 5, USP8 inh 0, USP10 inh 8, USP30 block 31* and USP17 inh 12.
Screening COc1cc(O)c2c(c1)COC(=O)c1c(O)cc(C)cc1O2 returned USP7 block 1, UCHL1 inh 1, USP8 inh -6, USP10 inh 1, USP30 block 9 and USP17 inh 5.
For COc1ccc(CCNC(=O)c2ccc(Cn3c(=O)c4ccccc4n(Cc4cc(=O)n5ccccc5n4)c3=O)cc2)cc1OC the results were USP7 block 10, UCHL1 inh 2, USP8 inh 1, USP10 inh -3, USP30 block 50* and USP17 inh 66*.
CC(Sc1nc2nn(-c3ccccc3)c(=O)c-2c2n1CCCCC2)C(=O)Nc1ccc(C#N)cc1 (centres undefined) was read as USP7 block 12, UCHL1 inh 8, USP8 inh -7, USP10 inh 9, USP30 block 33* and USP17 inh 0.
Cc1cccc(NC(=O)c2c(-c3c(F)cccc3Cl)noc2C)n1 was read as USP7 block 1, UCHL1 inh 0, USP8 inh 0, USP10 inh 0 and USP17 inh -1.
`Cc1ccc(-n2c(=O)c3ccc(C(=O)NCc4ccco4)cc3n(CC(=O)NCCC3=CCCCC3)c2=O)cc1` gave USP7 block 3, UCHL1 inh -1, USP8 inh 43*, USP10 inh 45*, USP30 block -48 and USP17 inh -4.
CC(C)N(Cc1ccccc1)C(=O)c1nc(-c2cnccn2)no1 was read as USP7 block -3, UCHL1 inh 0, USP8 inh -91, USP10 inh 0, USP30 block 6 and USP17 inh -16.
For CSc1ccccc1NC(=O)c1nnn2cc(C)[nH]c(=O)c12 the results were USP7 block 0, UCHL1 inh 1, USP8 inh -198, USP10 inh -1, USP30 block 3 and USP17 inh -23.
`O=C1OC(C(=O)Nc2nc3c(ccc4ccccc43)s2)Cc2ccccc21` (centres undefined) gave USP7 block 0, UCHL1 inh 0, USP8 inh 29, USP10 inh 1, USP30 block 9 and USP17 inh 39*.
For O=C(c1ccc(Cl)cc1)c1c[nH]cc1-c1c(F)cccc1Cl the results were USP7 block 3, UCHL1 inh 2, USP8 inh 10, USP10 inh 6, USP30 block 54* and USP17 inh 32*.
